From PubChem
PostGolgi ctrl = growth of the yeast control strain, post-Golgi counter-screen | efflux-deficient yeast background strain, growth absorbance A615, 16 h | inhibition, % at 10 µM | 98,000 tested, 5% active | AID 738
PostGolgi yeast = growth inhibition of a yeast mutant, post-Golgi transport screen; post-Golgi transport phenotypic cell assay; inhibition, % at 10 µM; 98,000 tested, 0.9% active; AID 739;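 note: yeast cells grown in 1536-well plates; yeast grown about 18 h at 30C before absorbance read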
CYP2C9 activ = increases human cytochrome P450 2C9 activity; activation factor at 5 µM; AID 1024; 96,000 tested, 1.4% active; recombinant CYP2C9, luciferin-H conversion, luminescence; active compounds read high; factor 1 = untreated enzyme, 0 = blocked; P11712;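 active = activation factor of 2 or more for CYP2C9 at a 5 µM dose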
CYP2C19 inh = inhibitors of human CYP2C19; P33261; CYP2C19 Supersomes, luciferin-H EGE luminescence, 30 min; inhibition, % at 5 µM; 96,000 tested, 21% active;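 active = CYP2C19 inhibition above a set limit at 5 µM in the primary screen, cut at about 50% in these data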
Target sequence (P33261 whole entry, looked up): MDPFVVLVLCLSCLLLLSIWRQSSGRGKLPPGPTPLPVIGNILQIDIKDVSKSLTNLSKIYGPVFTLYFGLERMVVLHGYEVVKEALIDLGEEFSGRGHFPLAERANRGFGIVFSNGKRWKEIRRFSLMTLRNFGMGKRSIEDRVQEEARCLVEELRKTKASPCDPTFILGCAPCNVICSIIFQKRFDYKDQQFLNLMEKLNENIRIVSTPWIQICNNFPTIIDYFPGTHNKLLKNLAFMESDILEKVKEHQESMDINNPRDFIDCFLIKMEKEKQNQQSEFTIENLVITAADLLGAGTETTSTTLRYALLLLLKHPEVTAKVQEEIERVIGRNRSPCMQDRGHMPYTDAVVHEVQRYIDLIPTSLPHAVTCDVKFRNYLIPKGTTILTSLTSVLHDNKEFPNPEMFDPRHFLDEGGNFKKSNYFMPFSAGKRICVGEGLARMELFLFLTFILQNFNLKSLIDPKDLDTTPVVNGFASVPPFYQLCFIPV
CYP2C19 activ = activators of human cytochrome P450 2C19. P33261. recombinant CYP2C19, luciferin-H EGE luminescence; active compounds read high; 0 = fully inhibited enzyme, 1 = untreated enzyme. activation factor at 5 µM. 96,000 tested, under 10 active;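 active = activation factor of at least 2 at 5 µM in the primary screen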
CYP2C9 inhib = human CYP2C9 inhibition; CYP2C9 Supersomes, luciferin-H conversion, luminescence; inhibition, % at 5 µM; 96,000 tested, 20% active; P11712;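 active = blocking of liver enzyme CYP2C9 beyond about 50% at 5 µM, limit read from the data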
Hits are given with their value; 0 = inactive; - = not tested or not shown. This is a sample that favours compounds with a hit; in the whole collection about 32% have one here. Cut-off read from the data, not from the text of the source, unless noted: active = inhibition above about 30%; inactive = the rest.

SMILES	PostGolgi ctrl	PostGolgi yeast	CYP2C9 activ	CYP2C19 inh	CYP2C19 activ	CYP2C9 inhib
CC(NC(=O)COc1ccc(Br)cc1)C(=O)O (stereo not given)	0	0	0	0	0	0
Clc1ccc(-n2nnnc2CN2CCOCC2)cc1	0	0	0	0	0	0
COC(=O)C1C(=O)c2c(n[nH]c2C)CC1(C)C (stereo not given)	0	0	0	0	0	0
CCc1ccc(C(=O)/C=C/c2ccc([N+](=O)[O-])o2)cc1	0	63	0	0	0	0
COc1ccccc1-c1c(C)oc2cc(OC(=O)c3ccco3)ccc2c1=O	0	0	0	64	0	55
COc1ccc(OCCOC(=O)c2ccc(-n3cnnn3)cc2)cc1	0	0	0	0	0	73.1
O=C(CN1CCN(S(=O)(=O)c2ccc(F)cc2)CC1)Nc1ccc(Cl)c(C(F)(F)F)c1	32.5	0	0	0	0	0
O=C(NC1CCC(NC(=O)C(F)(F)C(F)F)CC1)C(F)(F)C(F)F (stereo not given)	0	0	0	0	0	0
COc1ccc(N2CCN(C(c3nnnn3CCc3ccccc3)C(C)C)CC2)cc1 (stereo not given)	34.9	0	0	0	0	0
Brc1ccccc1Cn1c(-c2cncs2)nc2ccccc21	63	0	0	0	0	0
c1ccc(-c2noc(CSc3nnnn3-c3ccccc3)n2)cc1	0	0	0	63	0	54
CCCCCCC1C(C#N)=C(N)OC2=C1C(=O)CC(C)(C)C2 (stereo not given)	0	0	-	-	-	-
Cc1cc(C)nc(SCc2nnc(SCC(=O)NCc3ccco3)n2-c2ccccc2)n1	0	0	0	0	0	59.8
COc1ccc(CN2C(=O)c3cccnc3C2Nc2ccc(C)cc2)cc1 (stereo not given)	0	0	0	63	0	63
Cn1c(=O)c2c(nc(NCc3ccc4c(c3)OCO4)n2Cc2ccccc2Cl)n(C)c1=O	0	0	0	0	0	0
COc1ccc(/C=C2\NC(=S)N(CC3CCCO3)C2=O)c(OC)c1C (stereo not given)	0	0	0	0	0	0
CCCN(CCC)CC(O)COc1ccc([N+](=O)[O-])cc1 (stereo not given)	0	0	0	0	0	0
COc1ccc(SCC(=O)c2cc(C)c(OC(=S)N(C)C)c(C)c2)cc1	0	0	0	87	0	0
COc1ccc(Oc2cc(F)nc(N)n2)cc1	0	0	0	0	0	0
CCOC(=O)c1nn(-c2ccc(C)cc2)cc1C(=O)c1ccccc1	0	0	0	66.0	0	0
Cc1ccc(CS/C(Nc2ccccc2C)=C(\C#N)C(=O)NCc2ccco2)c(C)c1	0	0	0	51	0	0
CC1/C(=N/O)CC(c2ccccc2)NC1c1ccccc1 (stereo not given)	0	0	0	70	0	51
N#C/C(=C(/O)CN1CCOCC1)c1nc2ccccc2s1	0	0	0	0	0	0
CN(C)S(=O)(=O)c1ccc(C(=O)OCn2nnc3ccccc3c2=O)cc1	0	58.0	0	0	0	59.0
COCCCN1C(=O)C(O)=C(C(C)=O)C1c1ccccn1 (stereo not given)	0	0	0	0	0	0
SMILES	PostGolgi ctrl	PostGolgi yeast	CYP2C9 activ	CYP2C19 inh	CYP2C19 activ	CYP2C9 inhib
FC(F)Oc1cccc2cccnc12	0	0	-	-	-	-
CCC1/C(=N\O)CC(c2ccco2)NC1c1ccco1 (stereo not given)	0	0	0	0	0	0
Cc1c(C#N)c2ccccc2n1CC(=O)N1CCCC1	0	0	0	0	0	0
CCOc1ccc(NCc2cc3c(C(C)(C)C)nn(-c4ccccc4)c3[nH]c2=O)cc1	0	0	0	0	0	58.7
c1ccc(Cn2ccc(-c3cnc(-c4ccccc4)s3)n2)cc1	0	0	0	94	0	74
COC(=O)c1c(-c2cccnc2)csc1NC(=O)c1cc(C)on1	0	0	0	0	0	0
O=C(Nc1ccc2c(c1)OCO2)c1cccc2c1C(=O)N(Cc1cccnc1)C2	0	0	0	0	0	77
CCc1ccc(CNc2ccc(O)cc2)cc1	0	0	0	82	0	0
CCNc1ccc(C(=O)OCC)cc1NC(=O)c1cccc(S(=O)(=O)N2CCOCC2)c1	0	0	0	0	0	58
Cn1cccc1Cc1nnc(SCC(=O)NCc2ccccc2Cl)n1-c1ccc(F)cc1	0	0	0	51.7	0	62.2
O=c1[nH]c2cccnc2n1Cc1ccco1	0	0	0	0	0	0
Cc1sc(-c2ccncc2)nc1OC(=O)c1cc(Cl)cc(Cl)c1	32	0	0	53	0	68
CCOc1ccc(CCNC(=O)c2oc3c(c2C)-c2[nH]ncc2CC3)cc1OCC	0	0	0	0	0	0
O=c1cc(CSc2nnc(COc3ccccc3)o2)c2ccccc2[nH]1	0	0	0	0	0	0
Cn1c(C(=O)N2CCN(c3nc4ccccc4s3)CC2)cc2sccc21	45	0	0	0	0	0
CC(C)c1nc2oc3c(NCC4CCCO4)ncnc3c2c2c1CCC2 (stereo not given)	0	0	0	0	0	0
CCOc1cc(-c2ccc3c(c2)OCO3)cc(=O)c2c(C)oc(C)c12	-	-	0	0	0	0
COCCn1c(-c2cc(OC)c(OC)c(OC)c2)nc2oc3ccccc3c(=O)c2c1=O	-	-	0	0	0	0
O=C(CSc1ccc(-c2nc3ccccc3[nH]2)cn1)Nc1ccc2c(c1)OCCO2	0	0	0	0	0	0
O=C(N1CCOCC1)C(F)(F)C(=O)N1CCOCC1	0	0	0	0	0	0
Cc1ccc(C2C3CN(C(C)C)CC=C3C(C#N)=C(N)C2(C#N)C#N)cc1 (stereo not given)	0	0	0	0	0	0
CCOC(=O)N1CCC(c2nc3ccccc3[nH]2)CC1	0	0	0	0	0	0
Cc1c(NC(=O)CCC(=O)N2CCCCC2)c(=O)n(-c2ccccc2)n1C	0	0	0	0	0	0
COCCCNC(=O)CN(c1cccc(Cl)c1)S(C)(=O)=O	0	0	0	0	0	0
CC(C)(C)c1ccc(S(=O)(=O)NCc2ccc(C(=O)N3CCOCC3)cc2)cc1	0	0	0	0	0	0
CC(/C=N/NC(=O)c1ccncc1)=C\c1ccccc1	0	0	0	81	0	79
CCCOc1ccc(N2C(=O)CC(N3CCC(c4nncn4CC)CC3)C2=O)cc1 (stereo not given)	0	0	0	0	0	64
CC1=C(C(=O)OC(C)C)C(c2ccncc2)n2ncnc2N1 (stereo not given)	0	0	0	0	0	0
Cc1cccc(CSc2nnc(-c3cccs3)n2Cc2ccco2)c1	0	0	0	68.8	0	52.8
